# Experimental data as given in the supplement of paper PMC10849652.
# Targets with a hit are over-represented here; the source holds about 8,800 in all. About 0.5% of all pairs of compound and target were hits. Unmarked numbers belong to inactive results.
# Key:
# Assay in all cases: log2 fold change, soluble protein after heating vs DMSO (PISA); higher = thermal stabilisation; K562 lysate, 10 uM; active = over 0.2 and 3.5 SD of the protein, either way, in both replicates (recomputed)
# vemurafenib = compound: CCCS(=O)(=O)Nc1ccc(F)c(C(=O)c2c[nH]c3ncc(-c4ccc(Cl)cc4)cc23)c1F [vemurafenib]
# In short: (§1)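 A 30 min treatment with 10 μM compound was applied to crude K562 extract at 1 mg/mL protein in PBS pH 7.4 with 1 mM MgCl2. Heating for 3 min spanned 48°C-58°C, after which aliquots were pooled, adjusted to 0.5% NP-40 at 4°C and spun at 21,000xg for 90 min. TMTpro 16plex LC-MS/MS of the supernatant, with channel sums equalised, gave values recorded as log-two fold change in thermal stability against solvent controls, from duplicates.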
# [1] = compound: CCCS(=O)(=O)Nc1ccc(F)c(C(=O)c2c[nH]c3ncc(Cl)cc23)c1F
# In short: as §1
# barasertib = compound: CCN(CCCOc1ccc2c(Nc3cc(CC(=O)Nc4cccc(F)c4)[nH]n3)ncnc2c1)CCOP(=O)(O)O [barasertib]
# In short: as §1
# [2] = compound: CC[C@@H]1C(=O)N(C)c2cnc(Nc3ccc(C(=O)NC4CCN(C)CC4)cc3OC)nc2N1C1CCCC1
# In short: as §1
# volasertib = compound: CC[C@@H]1C(=O)N(C)c2cnc(Nc3ccc(C(=O)N[C@H]4CC[C@H](N5CCN(CC6CC6)CC5)CC4)cc3OC)nc2N1C(C)C [volasertib]
# In short: as §1
# [3] = compound: CCn1c(C(=O)N(C2CC2)C2CC2)cc2c3c(ncn3C)c(Nc3cc(C)n(C)n3)nc21
# In short: as §1
# [4] = compound: CCn1cc(-c2ccnc3[nH]c(-c4cccc(CN(C)C)c4)cc23)c(-c2ccc(NC(=O)N(C)C)cc2)n1
# In short: as §1
# [5] = compound: CN1CCC(CNc2ccc3ncc(-c4cccc(OC(F)(F)F)c4)n3n2)CC1
# In short: as §1
# saracatinib = compound: CN1CCN(CCOc2cc(OC3CCOCC3)c3c(Nc4c(Cl)ccc5c4OCO5)ncnc3c2)CC1 [saracatinib]
# In short: as §1
# sotrastaurin = compound: CN1CCN(c2nc(C3=C(c4c[nH]c5ccccc45)C(=O)NC3=O)c3ccccc3n2)CC1 [sotrastaurin]
# In short: as §1
# alvocidib = compound: CN1CC[C@H](c2c(O)cc(O)c3c(=O)cc(-c4ccccc4Cl)oc23)[C@H](O)C1 [alvocidib]
# In short: as §1
# Tubastatin A = compound: CN1CCc2c(c3ccccc3n2Cc2ccc(C(=O)NO)cc2)C1 [Tubastatin A]
# In short: as §1
# [6] = compound: CNC(=O)C1=CC=CC=C1NC2=NC(=NC=C2Cl)NC3=C(C=C(C=C3)N4CCOCC4)OC
# In short: as §1
# defactinib = compound: CNC(=O)c1ccc(Nc2ncc(C(F)(F)F)c(NCc3nccnc3N(C)S(C)(=O)=O)n2)cc1 [defactinib]
# In short: as §1
# [7] = compound: CNc1nc(-c2ccc3c(N)n[nH]c3c2)cc(N2C[C@@H](C(=O)NC3CCCCC3)CC[C@H]2C)n1
# In short: as §1
# encorafenib = compound: COC(=O)N[C@@H](C)CNc1nccc(-c2cn(C(C)C)nc2-c2cc(Cl)cc(NS(C)(=O)=O)c2F)n1 [encorafenib]
# In short: as §1
# [8] = compound: COC(=O)[C@H](CCSC)NC(=O)C1=C(C=C(C=C1)NC[C@H](CS)N)C2=CC=CC=C2
# In short: as §1
# alisertib = compound: COc1cc(Nc2ncc3c(n2)-c2ccc(Cl)cc2C(c2c(F)cccc2OC)=NC3)ccc1C(=O)O [alisertib]
# In short: as §1
# [9] = compound: COc1cc2nc(-c3cc(F)ccc3O)nc(N[C@@H]3CNC[C@H]3C(C)(C)O)c2cc1OC
# In short: as §1
# gefitinib = compound: COc1cc2ncnc(Nc3ccc(F)c(Cl)c3)c2cc1OCCCN1CCOCC1 [gefitinib]
# In short: as §1
# Chain of UniProt Q9NQR4 (Q9NQR4 whole entry, looked up): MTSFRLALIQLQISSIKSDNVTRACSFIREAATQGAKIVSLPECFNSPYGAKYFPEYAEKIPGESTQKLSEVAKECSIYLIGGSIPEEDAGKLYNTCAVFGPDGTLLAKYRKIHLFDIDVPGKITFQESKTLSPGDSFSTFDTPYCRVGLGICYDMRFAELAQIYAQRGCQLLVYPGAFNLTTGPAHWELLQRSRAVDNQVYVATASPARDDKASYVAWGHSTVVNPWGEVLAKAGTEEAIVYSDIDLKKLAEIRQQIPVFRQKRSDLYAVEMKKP
# Chain of UniProt P03886 (P03886 whole entry, looked up): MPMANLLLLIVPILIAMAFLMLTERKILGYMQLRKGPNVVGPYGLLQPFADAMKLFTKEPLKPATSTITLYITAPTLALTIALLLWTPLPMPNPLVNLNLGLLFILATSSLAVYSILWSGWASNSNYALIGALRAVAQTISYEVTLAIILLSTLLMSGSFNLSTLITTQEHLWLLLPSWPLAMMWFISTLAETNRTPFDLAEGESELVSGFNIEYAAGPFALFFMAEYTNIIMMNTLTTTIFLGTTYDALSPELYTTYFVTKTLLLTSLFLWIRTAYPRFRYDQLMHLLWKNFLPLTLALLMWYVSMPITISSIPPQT
# Chain of UniProt Q9NX02 (Q9NX02 whole entry, looked up): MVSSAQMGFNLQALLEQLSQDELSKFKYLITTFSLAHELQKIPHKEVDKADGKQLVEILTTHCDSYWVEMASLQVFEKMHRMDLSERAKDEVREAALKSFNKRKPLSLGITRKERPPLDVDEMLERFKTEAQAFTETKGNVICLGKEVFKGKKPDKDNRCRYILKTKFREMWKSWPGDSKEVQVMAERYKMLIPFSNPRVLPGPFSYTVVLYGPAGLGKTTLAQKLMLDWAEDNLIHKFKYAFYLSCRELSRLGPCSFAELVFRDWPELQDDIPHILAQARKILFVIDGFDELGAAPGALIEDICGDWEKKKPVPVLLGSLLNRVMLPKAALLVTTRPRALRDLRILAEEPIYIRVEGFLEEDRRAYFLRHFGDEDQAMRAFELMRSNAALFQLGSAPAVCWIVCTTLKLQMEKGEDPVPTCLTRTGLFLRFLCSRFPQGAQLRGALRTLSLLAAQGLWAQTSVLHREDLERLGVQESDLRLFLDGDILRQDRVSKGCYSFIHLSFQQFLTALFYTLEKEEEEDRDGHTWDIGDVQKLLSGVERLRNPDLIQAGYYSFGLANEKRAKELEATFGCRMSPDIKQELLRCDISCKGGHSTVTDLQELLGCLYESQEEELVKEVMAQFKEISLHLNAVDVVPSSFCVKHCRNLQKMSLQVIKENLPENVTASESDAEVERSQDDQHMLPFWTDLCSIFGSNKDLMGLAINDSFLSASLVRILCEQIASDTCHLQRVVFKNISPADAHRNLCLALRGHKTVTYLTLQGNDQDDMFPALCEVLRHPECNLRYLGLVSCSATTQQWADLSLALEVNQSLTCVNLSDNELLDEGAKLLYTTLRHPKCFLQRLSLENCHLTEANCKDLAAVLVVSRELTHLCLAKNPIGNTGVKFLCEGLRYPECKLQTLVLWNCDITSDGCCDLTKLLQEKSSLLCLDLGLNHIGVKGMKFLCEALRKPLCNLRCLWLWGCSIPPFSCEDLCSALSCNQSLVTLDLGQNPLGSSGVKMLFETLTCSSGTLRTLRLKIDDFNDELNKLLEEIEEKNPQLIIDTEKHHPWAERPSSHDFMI
# Chain of UniProt Q96KB5 (Q96KB5 whole entry, looked up): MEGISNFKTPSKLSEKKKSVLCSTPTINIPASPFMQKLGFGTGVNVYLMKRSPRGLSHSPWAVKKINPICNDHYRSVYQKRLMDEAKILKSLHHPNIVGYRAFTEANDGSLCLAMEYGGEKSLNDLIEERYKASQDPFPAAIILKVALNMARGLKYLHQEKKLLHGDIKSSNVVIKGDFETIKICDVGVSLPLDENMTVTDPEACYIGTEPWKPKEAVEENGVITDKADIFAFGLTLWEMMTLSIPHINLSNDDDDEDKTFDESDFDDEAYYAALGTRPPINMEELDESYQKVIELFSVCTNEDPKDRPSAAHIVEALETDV
# Chain of UniProt P30419 (P30419 whole entry, looked up): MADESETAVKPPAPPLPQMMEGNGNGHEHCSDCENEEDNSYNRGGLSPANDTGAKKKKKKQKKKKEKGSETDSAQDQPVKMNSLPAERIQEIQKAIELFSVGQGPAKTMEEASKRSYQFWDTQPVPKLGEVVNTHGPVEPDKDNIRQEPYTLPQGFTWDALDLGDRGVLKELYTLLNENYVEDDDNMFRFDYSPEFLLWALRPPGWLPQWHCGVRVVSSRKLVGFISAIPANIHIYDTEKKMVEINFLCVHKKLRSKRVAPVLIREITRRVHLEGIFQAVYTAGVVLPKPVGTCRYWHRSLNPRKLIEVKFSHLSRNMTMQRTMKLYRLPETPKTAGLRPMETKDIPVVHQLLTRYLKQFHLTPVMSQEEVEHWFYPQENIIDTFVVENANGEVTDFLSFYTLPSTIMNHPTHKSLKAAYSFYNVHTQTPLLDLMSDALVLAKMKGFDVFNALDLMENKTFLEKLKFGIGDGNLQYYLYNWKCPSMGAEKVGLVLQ
# Chain of UniProt Q96I59 (Q96I59 whole entry, looked up): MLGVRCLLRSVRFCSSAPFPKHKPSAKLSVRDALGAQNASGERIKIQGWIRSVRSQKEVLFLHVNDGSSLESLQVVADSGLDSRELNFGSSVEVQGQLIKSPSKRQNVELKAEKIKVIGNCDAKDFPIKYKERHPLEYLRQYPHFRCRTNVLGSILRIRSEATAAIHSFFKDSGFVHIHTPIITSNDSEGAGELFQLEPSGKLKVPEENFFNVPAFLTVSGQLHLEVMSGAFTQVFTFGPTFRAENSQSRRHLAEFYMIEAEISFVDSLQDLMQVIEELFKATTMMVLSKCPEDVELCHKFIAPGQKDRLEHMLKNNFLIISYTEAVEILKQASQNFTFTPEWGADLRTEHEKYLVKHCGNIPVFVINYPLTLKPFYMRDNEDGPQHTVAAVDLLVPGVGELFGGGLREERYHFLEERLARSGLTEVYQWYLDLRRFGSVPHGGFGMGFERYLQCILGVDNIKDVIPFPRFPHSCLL
# Chain of UniProt O60934 (O60934 whole entry, looked up): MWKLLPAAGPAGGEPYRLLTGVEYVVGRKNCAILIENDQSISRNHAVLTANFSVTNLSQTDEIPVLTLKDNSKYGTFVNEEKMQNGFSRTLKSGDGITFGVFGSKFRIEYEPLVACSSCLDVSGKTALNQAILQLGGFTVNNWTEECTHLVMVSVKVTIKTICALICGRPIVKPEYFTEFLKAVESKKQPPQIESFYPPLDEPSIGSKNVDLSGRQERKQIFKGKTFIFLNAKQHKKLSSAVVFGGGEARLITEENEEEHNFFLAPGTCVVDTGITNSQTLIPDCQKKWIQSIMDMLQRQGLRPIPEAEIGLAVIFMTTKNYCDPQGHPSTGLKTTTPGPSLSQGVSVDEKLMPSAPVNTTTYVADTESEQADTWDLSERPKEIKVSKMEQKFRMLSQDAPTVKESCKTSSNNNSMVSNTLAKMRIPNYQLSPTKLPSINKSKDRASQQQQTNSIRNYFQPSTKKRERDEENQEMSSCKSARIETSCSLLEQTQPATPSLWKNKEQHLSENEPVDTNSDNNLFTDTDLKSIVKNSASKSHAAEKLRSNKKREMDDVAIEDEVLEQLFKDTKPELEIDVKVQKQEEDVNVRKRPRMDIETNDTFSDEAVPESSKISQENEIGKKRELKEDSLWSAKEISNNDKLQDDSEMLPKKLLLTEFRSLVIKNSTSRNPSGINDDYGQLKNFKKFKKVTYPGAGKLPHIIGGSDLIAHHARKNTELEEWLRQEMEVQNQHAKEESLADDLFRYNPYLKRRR
# Chain of UniProt Q9NZJ9 (Q9NZJ9 whole entry, looked up): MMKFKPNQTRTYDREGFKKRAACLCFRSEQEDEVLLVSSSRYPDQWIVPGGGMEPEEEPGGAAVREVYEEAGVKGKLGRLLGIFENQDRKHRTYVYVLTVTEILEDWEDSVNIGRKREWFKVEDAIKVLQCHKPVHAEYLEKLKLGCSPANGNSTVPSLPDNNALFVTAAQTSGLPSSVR
Target,log2 fold change (vemurafenib),log2 fold change [1],log2 fold change (barasertib),log2 fold change [2],log2 fold change (volasertib),log2 fold change [3],log2 fold change [4],log2 fold change [5],log2 fold change (saracatinib),log2 fold change (sotrastaurin),log2 fold change (alvocidib),log2 fold change (Tubastatin A),log2 fold change [6],log2 fold change (defactinib),log2 fold change [7],log2 fold change (encorafenib),log2 fold change [8],log2 fold change (alisertib),log2 fold change [9],log2 fold change (gefitinib)
NARS2 (UniProt Q96I59),0.022,0.028,0,-0.025,-0.067,0.041,-0.091,0.027,0.001,-0.024,0.013,-0.157,-0.046,0.014,-0.04,-0.01,0.039,-0.006,-0.01,-0.016
PBK (UniProt Q96KB5),-0.006,0.002,-0.009,-0.069,-0.033,0.039,0.043,-0.017,-0.018,-0.015,0.013,-0.041,-0.001,-0.004,-0.015,-0.011,0.099,-0.013,-0.003,-0.023
NLRP2 (UniProt Q9NX02),-0.011,-0.003,-0.04,-0.048,-0.067,0.041,0.031,-0.05,-0.012,-0.017,0.034,-0.227,0,0.024,-0.044,0.034,-0.239 (active),-0.025,0,-0.012
NMT1 (UniProt P30419),0.024,0.016,-0.025,0.014,-0.002,0.01,-0.04,0.001,0.003,0.025,0.021,0.001,0.001,0.031,0.011,-0.001,0.087,-0.005,0.007,-0.006
MT-ND1 (UniProt P03886),-0.074,0.012,0.056,-0.068,-0.04,-0.096,-0.355,0.066,0.075,0.038,-0.149,-0.037,0.043,0.081,0.014,0.046,-0.051,0.032,-0.073,0.087
NUDT4 (UniProt Q9NZJ9),-0.24,0.04,-0.032,-0.078,-0.054,0.082,0.23,0.005,-0.03,0.005,-0.001,-0.149,0.063,0.153,-0.066,0.051,-0.17,-0.036,0.001,-0.052
NIT2 (UniProt Q9NQR4),-0.003,0.005,-0.008,0.005,-0.004,-0.004,0.02,-0.013,-0.008,-0.012,0.046,0.047,-0.003,-0.05,0.013,-0.032,0.082,0.012,0.019,-0.017
NBN (UniProt O60934),0.011,0.011,0.037,-0.028,-0.019,-0.003,0.043,-0.058,0.025,0.001,0.008,-0.041,-0.006,-0.029,0.014,0.022,0.048,-0.009,0.018,-0.061
